CHT PAM – allosteric activators of human choline transporter CHT; CHT-expressing cells, membrane potential dye, choline EC20; active compounds read high; LV-AA mutant CHT in HEK293 cells; B-score at 10 µM; hit rate 0.49% among 310,000; AID 488977;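 active means initial fluorescence not abnormally high and integrated response B-score, plate-corrected, over 3 SD above library mean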
Target sequence (Q9GZV3 whole entry, looked up): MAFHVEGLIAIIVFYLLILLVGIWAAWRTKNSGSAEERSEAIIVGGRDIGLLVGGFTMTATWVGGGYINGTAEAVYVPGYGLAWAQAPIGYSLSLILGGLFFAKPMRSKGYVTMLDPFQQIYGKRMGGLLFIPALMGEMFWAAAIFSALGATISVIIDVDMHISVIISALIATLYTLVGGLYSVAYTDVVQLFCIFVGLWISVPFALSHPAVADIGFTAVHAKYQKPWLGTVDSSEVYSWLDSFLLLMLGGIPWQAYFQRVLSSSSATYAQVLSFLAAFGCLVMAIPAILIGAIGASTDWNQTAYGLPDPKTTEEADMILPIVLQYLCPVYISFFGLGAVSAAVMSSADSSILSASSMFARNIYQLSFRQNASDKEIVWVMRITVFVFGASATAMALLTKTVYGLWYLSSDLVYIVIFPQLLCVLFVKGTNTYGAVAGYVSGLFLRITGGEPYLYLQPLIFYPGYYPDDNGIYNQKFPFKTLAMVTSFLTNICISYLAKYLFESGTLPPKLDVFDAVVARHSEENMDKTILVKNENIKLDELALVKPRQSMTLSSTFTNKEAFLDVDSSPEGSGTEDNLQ
Platelet DG rel – modulates dense granule release in human platelets | hit rate 0.22% among 300,000 | AID 1663 | inhibition, %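 (compounds screened at 7.5 µM in platelet-rich plasma)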 | human platelet-rich plasma, SFLLRN dense granule ATP release, luminescence;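 active means mean replicate score, as percent of positive control, at or above 50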
CHT inh – inhibitors of human choline transporter CHT; Q9GZV3; CHT-expressing cells, membrane potential dye, choline response; active compounds read low; B-score at 10 µM; hit rate 0.86% among 310,000; AID 488975;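 active means B-score over 3 SD under the library average, and starting fluorescence ratio not unusually high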;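 further: choline stimulus applied at its EC90 after an EC20 pre-addition; B-score computed on integrated fluorescence ratio after choline addition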
VLA-4 inh – inhibition in a human VLA-4 binding assay; hit rate 0.2% among 330,000; VLA-4 expressing cells, ligand binding flow cytometry; P13612; inhibition, % (about 7 µM as worked out from the volumes in the protocol); in the data active means inhibition above about 50%
HIF activator – HIF pathway transcriptional activation; U2OS HRE-luciferase reporter, luminescence; normalized: DMSO 0%, desferrioxamine 100%; activation, % at 7.5 µM (by protocol); hit rate 0.32% among 300,000;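 active means mean activation of at least 10% of the iron chelator positive control signal, with at least half of replicates also reaching 10%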
AI-2 QS modul – Vibrio harveyi AI-2 quorum sensing modulation; Vibrio harveyi JMH597 AI-2 luminescence/OD600 ratio, 9 h; active compounds read low; strain lacks LuxN and CqsS sensors; 0 = neutral-control median; activity change, % at 7.5 µM; hit rate 0.4% among 300,000; in the data active means activity change below about -75%, passing the limit was not always enough;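 further: luminescence divided by OD600 gain over 9 h not by final OD600 alone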
Starred values were filed as active, the others as inactive; i = inactive; · = no result given. Sampled rows, rich in hits. Any-hit rate of the full collection: about 2.2%.

SMILES | CHT PAM | Platelet DG rel | CHT inh | VLA-4 inh | HIF activator | AI-2 QS modul
CC1CCCCN1c1ncnc(N)c1[N+](=O)[O-] (centres undefined) | i | -20 | i | -2 | 2 | 1
Cn1c(SCc2ccc(Cl)cc2)nnc1C1CC1 | i | 12 | i | -2 | 0 | 12
CC1=C(C(=O)OC(C)C)C(c2ccccc2)NC(=O)N1C (centres undefined) | i | -3 | i | 25 | -20 | 0
NC(=O)C1(N2CCCCC2)CCN(C(=O)Nc2ccccc2C(F)(F)F)CC1 | i | 53* | i | 4 | 0 | 4
Cc1ccc(C(=O)N(Cc2cccnc2)Cc2cc3cc(C)ccc3n3nnnc23)cc1 | i | 14 | i | -20 | 0 | 8
COc1ccc(C2CCCN2CC(O)COc2ccccc2C(C)C)cc1 (centres undefined) | 10* | 5 | i | -4 | 1 | -2
CCCSc1nc(N)c2c3c(sc2n1)CN(C)CC3 | 7.2* | 1 | i | 10 | 0 | 6
O=C(Cn1nc2ccccc2n1)N/N=C/c1cc([N+](=O)[O-])ccc1O | i | 2 | i | 4 | 4 | -86*
CCCNC(=O)c1onc(CSc2ccc(F)cc2)c1C(=O)NCC1CC1 | i | -1 | i | -1 | 0 | 11
CCC(C)OC(=O)C1=C(C)OC23OC(N)=C(C#N)C12C(=O)c1ccccc13 (centres undefined) | i | 50* | i | -2 | 0 | 19
CN(C)S(=O)(=O)c1cccc(NC(=O)CSc2nnnn2-c2ccccc2)c1 | i | 50* | i | -3 | 0 | 18
CCCCCCCCCS(=O)(=O)N/N=C/c1cccc([N+](=O)[O-])c1 | i | 0 | i | 14 | 71* | 32
O=C(NCc1ccc(F)cc1)c1nc(-c2cccs2)no1 | i | 3 | i | 3 | 0 | -76*
CC(=O)Nc1ccc(S(=O)(=O)N(C)CC(=O)OCC(=O)N(C)c2ccccc2)cc1 | i | 5 | i | -8 | 1 | 11
CCN1CCN(Cc2nnc(-c3ccccc3)o2)CC1 | i | -4 | i | 10 | 0 | 13
COc1ccccc1-n1cnc2cc(NCc3ccco3)ccc21 | 13* | -1 | i | -6 | 1 | 28
O=[N+]([O-])c1cccnc1Oc1ccc(F)cc1F | i | 1 | i | 22 | 0 | 21
COc1ccc(CCN=C(N)NS(=O)(=O)c2cc(F)ccc2OC)cc1 | i | -37 | i | -13 | 0 | -2
CCOC(=O)C1=C(CN2CCN(C(=O)c3ccco3)CC2)NC(=O)NC1c1ccc(C)cc1 (centres undefined) | i | -10 | i | -8 | -1 | 18
O=C1NCCN(Cc2ccoc2)C1CC(=O)N(CCO)Cc1ccccc1 (centres undefined) | i | -7 | i | 4 | 1 | 16
CCCc1sc(N/N=C/c2ccccn2)nc1-c1ccc(F)cc1 | i | 4 | i | 19 | 20* | 33
O=C(NC12CC3CC(CC(C3)C1)C2)c1ccc([N+](=O)[O-])o1 | i | 21 | i | 14 | 3 | -210*
O=C(c1ccc2c(=O)n3c(nc2c1)CCCCC3)N1CCN(c2cccc(Cl)c2)CC1 | i | -1 | i | 0 | 0 | 31
CN(C)CCSc1nc(N)c2c3c(sc2n1)CN(C)CC3 | i | 1 | -8* | -3 | 0 | 11
CC1=NN(c2ccccc2)C(=O)/C1=C/N(C)C | i | 9 | i | 2 | 0 | 2
SMILES | CHT PAM | Platelet DG rel | CHT inh | VLA-4 inh | HIF activator | AI-2 QS modul
Cc1ccccc1CN1C(=O)CSc2ccc(C(=O)N3CCOCC3)cc21 | i | -10 | i | 14 | 23* | 11
O=C(O)c1cccc(S(=O)(=O)N(Cc2ccccc2)c2cccc(C(F)(F)F)c2)c1 | i | 0 | i | 5 | 1 | 12
Oc1ccc2ccccc2c1/C=N/Nc1nnc(-c2ncc[nH]2)c2ccccc12 | i | 1 | i | -13 | 82* | 24
CC(=O)NC(Cc1cccc(F)c1)C(=O)NC1CCN(c2ncccc2[N+](=O)[O-])CC1 (centres undefined) | i | -1 | i | 57* | 1 | 7
CCOC(=O)C(=CNc1cc(C(F)(F)F)ccc1N1CCOCC1)C(=O)OCC | i | 1 | i | -2 | 0 | 20
CCSc1nnc(NC(=O)CCN2C(=O)C3CCCCC3C2=O)s1 (centres undefined) | · | · | · | 22 | · | ·
Nn1c(SCC(=O)Nc2ccccc2C(F)(F)F)nncc1=O | i | -13 | i | 5 | 0 | 14
CC(=O)c1c(C)nn(CC(=O)NC2CCCN(Cc3ccc(CC(C)C)cc3)C2)c1C (centres undefined) | i | 77* | i | 7 | -1 | 4
COn1c(=O)c(-c2cccs2)[n+]([O-])c2ccccc21 | i | -3 | i | -28 | 1 | -2
Cc1cccc(NC(=O)c2ccc([N+](=O)[O-])o2)n1 | i | -5 | i | 12 | 2 | -89*
Cc1ccc(N2CC(=O)Nc3c(oc4nc(-c5ccccc5)cc(C)c34)C2=O)cc1 | i | -6 | i | 3 | 0 | 12
Cc1ccc(NC(=O)CCC(=O)c2cccs2)cc1F | i | -4 | i | 3 | 0 | -35
Cc1ccc(C2(C)NC(=O)N(CC(=O)NNC(=O)c3cc(C)oc3C)C2=O)cc1 (centres undefined) | i | -2 | i | 8 | -1 | -79*
CC(NS(C)(=O)=O)C(c1cccs1)N1CCN(Cc2ccccc2)CC1 (centres undefined) | i | 65* | i | 0 | 0 | 29
O=C(CNC(=O)c1cccc(Cl)c1)NCC(c1cccs1)N1CCOCC1 (centres undefined) | · | · | · | -4 | · | ·
CCOC(=O)/C(C#N)=C/C=C1\C=Cc2ccccc2N1CC | i | 23 | i | -67 | 18* | 13
CCc1ccc(NC(=O)CSc2ccc(-c3ccccn3)nn2)cc1 | i | -13 | i | -6 | 13* | 12
COc1ccc(/C=C\c2cc(OC)c(OC)cc2CC[N+](C)(C)C)cc1OC | 10* | 2 | i | 0 | 2 | 11
Cc1ccc(-c2nc3cnccn3c2Nc2ccc3c(c2)OCO3)o1 | i | -21 | i | 0 | 1 | 23
Cc1ccc(C(C)C)c(OCc2n[nH]c(=S)o2)c1 | i | 7 | i | 23 | 0 | 6
CCOC(=O)c1sc(NC(=O)c2sccc2C)cc1C | i | 62* | i | 21 | 0 | -4
Oc1ccccc1N=Nc1ccccc1O | · | -1 | · | · | 202* | 25
COCC1CCCCN1Cc1cn[nH]c1-c1ccc2cc(OC)ccc2c1 (centres undefined) | i | -7 | i | 10 | 0 | 9

Assay outcomes deposited in PubChem BioAssay by several laboratories.
